Screens (PubChem)
Rows were chosen to be rich in hits. Some 3% of all compounds tested hit in one or more screens of this group.
KDM5B inh: inhibitors of human KDM5B histone demethylase; KDM5B demethylase, FDH-coupled NADH fluorescence (FDH is formaldehyde dehydrogenase); Q9UGL1; 2.6% of 220,000 active; Potency, µM (doses to about 57.7 µM), usual class: inhibitors; also: potency is read from the fitted curve at half-maximal effect; 0% is about no effect; nearly all actives have a fitted effect of over 70% in size
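Coupled FDH/NAD⁺ fluorescence readout. KDM5BΔAP 200 nM final; compound titration, 10 min RT preincubation; substrate mix 12.5 µM H3K4me3, 25 µM 2-OG, 50 µM Fe(II), 100 µM ascorbate, 0.25 mM NAD⁺, 0.25 U/mL FDH; ΔRFU over 30 min.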
IP6K1 inhibitor: IP6K1 kinase inhibition; Q92551; IP6K1 kinase, ADP-Glo luminescence, 2 h; hits give low values; activity change, % (series mostly up to about 58 µM); 0.81% of 140,000 active; in the data active = activity change below about -25%; also: % is scaled to controls: 0 for no effect and ±100 for the full control effect
Target sequence (Q92551 whole entry, looked up): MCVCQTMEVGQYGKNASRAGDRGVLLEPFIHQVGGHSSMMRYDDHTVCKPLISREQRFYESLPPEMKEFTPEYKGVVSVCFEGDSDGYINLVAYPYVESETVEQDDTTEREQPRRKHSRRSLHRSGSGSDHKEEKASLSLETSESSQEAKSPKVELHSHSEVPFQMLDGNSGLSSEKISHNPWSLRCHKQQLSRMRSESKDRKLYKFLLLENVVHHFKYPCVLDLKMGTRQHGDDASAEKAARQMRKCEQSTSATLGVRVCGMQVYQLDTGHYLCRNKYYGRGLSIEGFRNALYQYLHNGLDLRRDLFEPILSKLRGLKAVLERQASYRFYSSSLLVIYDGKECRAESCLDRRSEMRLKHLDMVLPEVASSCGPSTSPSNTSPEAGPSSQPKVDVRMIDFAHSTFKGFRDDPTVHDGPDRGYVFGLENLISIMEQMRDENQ
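ADP-Glo luminescence measures ADP made by human IP6K1 during a 2 h RT reaction with ATP/IP6 (mix at 1.3 mM/130 uM); top library doses 57.5 and 19.1 uM final.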
HEK293 viab: cell viability loss counter-screen | Potency, µM (titrated, usually from 57.1 µM), for inactives: top-dose activity change, negative = cytotoxicity, hits mostly cytotoxic | HEK-293-SNCA-luc viability, GF-AFC fluorescence, 24 h | 0.12% of 150,000 active | AID 1671193;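 also: potency is read from the fitted curve at half-maximal effect; 0% = DMSO-treated cells and -100% = medium-only wells without cells; nearly all actives have a fitted effect of over 30% in size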
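Cytotoxicity counterscreen: after 24 h compound treatment of genome-edited SNCA-luciferase HEK-293 cells, live-cell protease substrate GF-AFC read by fluorescence after 30 min; activity scaled between DMSO (0%) and medium-only (-100%), curves Hill-fitted.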
SNCA expr inh: SNCA gene expression inhibition; HEK-293 SNCA-luciferase knock-in, luminescence, 24 h; Potency, µM (series often up to 57.2 µM), without a hit: top-dose activity change, negative = inhibition, usual class: inhibitors; 0.17% of 140,000 active;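 also: potency is read from the fitted curve at half-maximal effect; plate controls were DMSO cells for no effect and cell-free wells for full effect; nearly all actives have a fitted effect of over 45% in size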
The depositor's hits bear a star; i = inactive; ? = inconclusive; / = not tested or not shown; [ ] = dose if it differs, or a comment. Unless noted, calls follow the shape of the dose curve; as a rule, active = well fitted curve in the direction sought with a large enough effect; inconclusive = small, poorly fitted or top-dose-only effect, or another doubt; inactive = no such curve, though single readings can be large; an effect the other way counts as inactive or inconclusive.

SMILES	KDM5B inh	IP6K1 inhibitor	HEK293 viab	SNCA expr inh
CCCNC(=O)Cc1csc2nc(C)c(-c3cc(C)n(-c4ccc(Cl)c(Cl)c4)n3)c(=O)n12	28.2µM*	15.6	-4.2%	-24.8%
COc1cccc(-c2cc3c(=O)n(CCNC(=O)c4cccc5[nH]ccc45)ccn3n2)c1	25.1µM*	-10.3	-25.8%	93.1%
CC(C)n1nc(OC(C)(C)C(=O)NC2CC2)c2cc(CN3CCOCC3)ccc21	31.6µM*	1.8	-10.3%[87.6 µM]	-5.1%[87.6 µM]
O=c1cc(-c2ccccn2)oc2c(NCc3ccccc3)nccc12	39.8µM*	-20.1	-3.4%[87.6 µM]	-11.4%[87.6 µM]
COc1ccc(S(=O)(=O)N2CCc3nc4cc(-c5ccccc5)[nH]n4c(=O)c3C2)cc1	?	0.0	13.7%	-27.5%
Cc1ccc(-n2nc3n(c2=O)CCN(C(=O)c2ccc(Cl)nc2)C3)cc1	25.1µM*	6.4	-4.5%	-14.3%
COc1ccc(CC(=O)N2CCc3nc4cc[nH]n4c(=O)c3C2)c(Cl)c1	?	13.8	0.4%	1.1%
O=C(CSc1nnc2ccc(-c3cccs3)nn12)NC1CCCC1	i	/	/	/
CC(C)c1cccc(NC(=O)c2ccc(Cn3ccn4nc5c(c4c3=O)CCCC5)cc2)c1	22.4µM*	24.8	1.1%	-19.3%
COc1ccc(Nc2ncc(-c3ccccc3OC)c3c2OCC3)cn1	35.5µM*	-9.8	-13.8%[87.6 µM]	156.4%[87.6 µM]
CCOC(=O)C1CCN(C(=O)c2ccc3nc(-c4ccnc(Cl)c4)oc3c2)CC1	/	31.2	0.0%[87.6 µM]	15.9%[87.6 µM]
CCCN1CCc2[nH]cnc2C12CCN(C(=O)c1cnn3ccccc13)CC2	25.1µM*	5.4	1.6%	5.7%
Fc1cc(F)cc(Cc2nc3nccc(-c4ccco4)n3n2)c1	25.1µM*	-3.5	10.9%	4.2%
COc1ccc(-c2c(C)oc3cc(OCC(=O)O)ccc3c2=O)cc1OC	i	/	/	/
COCc1nc2nc(-c3ccccc3)c(-c3ccc([S+](C)(=O)[O-])cc3)cc2n1C	35.5µM*	8.8	4.8%[87.6 µM]	-3.2%[87.6 µM]
CCc1noc(-c2ccn3c(CNC(=O)CCc4cccc(OC)c4)nnc3c2)n1	28.2µM*	6.9	1.6%	3.2%
CCn1ccc(C(=O)N2CCc3nc(NC)nc(C(=O)N4CCCC4)c3C2)n1	17.8µM*	11.4	-5.3%	-22.1%
COc1ccccc1C(=O)N1CCC(n2cc(-c3nc(C(C)C)no3)nn2)CC1	i	4.4	3.7%	0.4%
O=C(N[C@@H]1CN(c2ncccn2)C[C@H]1CO)c1c(F)cccc1F	?	1.6	-0.2%	14.7%
Cc1cc(C(=O)N[C@@H]2CN(c3ccncn3)C[C@H]2CN(C)C)no1	i	22.8	5.4%	-1.6%
COc1ccccc1-c1cc(C(=O)NCc2cccnc2)c2c(c1)N(C)CCO2	39.8µM*	-10.5	-8.4%[87.6 µM]	-1.9%[87.6 µM]
CN(C)CCNC(=O)c1nc2nc(-c3ccccc3)c(Nc3ccc(F)cc3)cc2n1C	?	7.0	?	1.7%[87.6 µM]
CN(C)CCNC(=O)c1cccnc1N1CC2CC(C1)[C@H]1CCCC(=O)N1C2 (stereo partly drawn)	?	6.5	18.1%	4.4%
Cc1ccc(S(=O)(=O)N2CCN(C(=O)CCc3ncc(-c4ccccc4F)o3)CC2)c(C)c1	i	/	/	/
CCN(C(=O)c1cccc(F)c1F)[C@@H]1CCN(c2ncccc2C#N)C[C@H]1O	28.2µM*	12.7	1.9%	-4.0%
SMILES	KDM5B inh	IP6K1 inhibitor	HEK293 viab	SNCA expr inh
O=C1c2ccccc2C(=O)c2c(NCCc3ccc(O)cc3)ccc(NCCc3ccc(O)cc3)c21	/	/	28.2µM*	?
COc1ccccc1NC(=O)Cn1c(C)ccc(NC(=O)Nc2ccc(C)cc2)c1=O	17.8µM*	-6.6	-21.7%	14.4%
CC1(C)[C@H]2CC[C@@H](CNC(=O)c3cccc(Br)c3)[C@@H]1C2	i	-0.4	-14.7%[87.6 µM]	-7.3%[87.6 µM]
O=C(CSc1ccc2ccccc2c1)N(C1CCCCC1)C1CCS(=O)(=O)C1 (stereo not drawn)	i	/	/	/
O=C(Cc1ccccc1)Nc1cccc(-c2nc3cccnc3s2)c1	?	-18.9	5.9%	70.1%
Cc1noc(-c2ccn3c(CNC(=O)c4ccc(F)cc4Cl)nnc3c2)n1	i	2.8	-20.8%	-1.2%
CC1Cc2cc(-c3ccnc4ncnn34)ccc2O1 (stereo not drawn)	28.2µM*	-3.9	-1.6%	35.1%
c1cnn(-c2ccc(-c3nc(C4CCOC4)no3)cc2)c1 (stereo not drawn)	31.6µM*	6.2	?	105.4%
N#CCC(=O)Nc1ccc(C(=O)OCc2cccc(Cl)c2)cc1	i	/	/	/
O=C(NCc1cc(F)cc(F)c1)c1nc(-c2ccc(F)cc2)c2ccccn12	?	24.7	10.3%	11.1%
Cc1ccc(-n2nc(-c3c(C)nc4scc(CC(=O)NCc5ccco5)n4c3=O)cc2C)cc1	?	-12.7	2.5%	-9.0%
COc1ccc(-c2cnc(C)o2)cc1S(=O)(=O)Nc1ccc(F)c(F)c1	i	/	/	/
OCc1ccc(CN2CCC[C@H]2c2nc(-c3ccc(N4CCOCC4)nc3)no2)o1	?	1.7	-0.7%[87.6 µM]	-2.4%[87.6 µM]
NC(=O)c1ccc(-c2nc(CSc3ccc4c(c3)OCCCO4)cs2)cc1	i	/	/	/
CNC(=O)[C@@H]1CN(C(=O)c2cc3cc(OC)ccc3[nH]2)C[C@H]1CO	22.4µM*	-3.2	-14.9%	-10.1%
CC1=C(CO)C(=O)O[C@@H]([C@@H](C)[C@H]2CC[C@H]3[C@@H]4C[C@H]5O[C@]56[C@@H](O)C=CC(=O)[C@]6(C)[C@H]4CC[C@]23C)C1	/	-7.5	10.3µM*	/
O=C(CCC[C@@H]1[C@H]2CCCN3CCC[C@@H](CN1Cc1ccccc1)[C@@H]23)NCCCn1cccn1	22.4µM*	-1.3	6.1%	-5.5%
CCNc1cc(N2CCC(CCC(=O)N3CCN(c4ncccn4)CC3)CC2)ncn1	i	13.0	-7.9%	?
COc1ccc(OC)c(-c2nc(CN3CCCC(C(C)(C)O)C3)c(C)o2)c1 (stereo not drawn)	20µM*	42.7	-0.7%	-2.6%
Cc1nc2c(NC3CCN(C(=O)c4cccn4C)CC3)cccn2n1	31.6µM*	11.5	1.3%	2.8%
Cn1ncc2c(C(=O)NCC#N)cc(-c3ccccc3F)nc21	/	13.6	/	/
Cc1cn2nc(C(=O)NCc3cc(F)cc(F)c3)cc2c(N(C)Cc2ccccc2)n1	20µM*	-11.7	-5.2%	-18.8%
Cc1ccc(NC(=O)c2cnc(NCc3ccc4c(c3)OCO4)nc2C)c(C)c1	i	/	/	/
Cc1nn2c(c1-c1ccccc1Oc1ccccc1)N(Cc1ccccc1O)CCC2	28.2µM*	15.2	?	2µM*
COc1cc(F)ccc1-c1cc(C(=O)NCc2cccnc2)c2c(c1)N(C)CCO2	28.2µM*	9.8	-22.9%[87.6 µM]	-18.2%[87.6 µM]
SMILES	KDM5B inh	IP6K1 inhibitor	HEK293 viab	SNCA expr inh
COc1ccc(Cc2nc3nccc(-c4cc(OC)c(OC)c(OC)c4)n3n2)cc1	14.1µM*	0.8	-2.0%	1.6%
COc1ccc(OC)c(-c2cnc3[nH]cc(CC(=O)NCc4cccnc4)c3c2)c1	i	-15.5	4.4%[87.6 µM]	-20.3%[87.6 µM]
Oc1ccccc1CN1CCNc2cc(-c3ccccc3)ncc2C1	?	-9.3	?	26.9%[87.6 µM]
CN(C)C[C@@H]1CN(Cc2ccncc2)C[C@H]1NC(=O)c1ccc(Cl)cc1	20µM*	7.7	?	6.8%
Cc1cc(CNC(=O)c2cc(-c3ccnn3C)cc3c2OCCN3C)no1	?	-1.6	2.0%[87.6 µM]	-3.3%[87.6 µM]
COc1ccc(-c2noc([C@@H]3C[C@H](NS(=O)(=O)c4ccc(OC)cc4)CN3C)n2)cc1	i	-8.1	-17.5%	80.1%
CN(C)CCNC(=O)C(C)(C)Oc1nn(CC2CCOCC2)c2ccccc12	31.6µM*	-0.2	7.7%[87.6 µM]	5.2%[87.6 µM]
CCNC(=O)N[C@H]1CO[C@H]2[C@@H]1OC[C@@H]2Nc1nccc(-c2ccc(OC)cc2)n1	28.2µM*	-7.4	-0.5%[87.6 µM]	-13.2%[87.6 µM]
CNc1ccc(C)cc1C(=O)NC(C(=O)O)c1c(C)n[nH]c1C (stereo not drawn)	31.6µM*	-9.4	-6.7%	13.9%
CCCCNC(=O)Cc1csc2nc(C)c(-c3cc(C)n(-c4cccc(Cl)c4)n3)c(=O)n12	?	23.0	-3.6%	-13.8%
